In general, inhibition refers to the relative decrease from the control value, in per cent.

About 2,100 (0.62%) of roughly 340,000 compounds were called active. Not all results are given here. Measured potencies and affinities stand elsewhere. Unmarked numbers belong to inactive results.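 How the source made its calls: active means first-screen hits whose inhibition reached a set limit at any dose in the follow-up dose series; inconclusive means inhibition above the set first-screen limit but never retested; inactive means the rest.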

The target of the assay is Rac GTPase-activating protein 1 (Homo sapiens) (UniProt Q9H0H5). Description: blockers of MgcRacGAP-driven Rac1 GTP hydrolysis – biochemical, ADP Hunter fluorescence, primary and confirmatory, confirmation (AID 624330).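 Further: fluorescence reports GDP produced by GAP-driven GTP hydrolysis.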 The conditions noted are these: MgcRacGAP-stimulated Rac1 GTP hydrolysis, at 30 µM, active compounds read high, GST-tagged Rac1 F28L mutant substrate.
Chain of Rac GTPase-activating protein 1 (Homo sapiens) (Q9H0H5 whole entry, looked up): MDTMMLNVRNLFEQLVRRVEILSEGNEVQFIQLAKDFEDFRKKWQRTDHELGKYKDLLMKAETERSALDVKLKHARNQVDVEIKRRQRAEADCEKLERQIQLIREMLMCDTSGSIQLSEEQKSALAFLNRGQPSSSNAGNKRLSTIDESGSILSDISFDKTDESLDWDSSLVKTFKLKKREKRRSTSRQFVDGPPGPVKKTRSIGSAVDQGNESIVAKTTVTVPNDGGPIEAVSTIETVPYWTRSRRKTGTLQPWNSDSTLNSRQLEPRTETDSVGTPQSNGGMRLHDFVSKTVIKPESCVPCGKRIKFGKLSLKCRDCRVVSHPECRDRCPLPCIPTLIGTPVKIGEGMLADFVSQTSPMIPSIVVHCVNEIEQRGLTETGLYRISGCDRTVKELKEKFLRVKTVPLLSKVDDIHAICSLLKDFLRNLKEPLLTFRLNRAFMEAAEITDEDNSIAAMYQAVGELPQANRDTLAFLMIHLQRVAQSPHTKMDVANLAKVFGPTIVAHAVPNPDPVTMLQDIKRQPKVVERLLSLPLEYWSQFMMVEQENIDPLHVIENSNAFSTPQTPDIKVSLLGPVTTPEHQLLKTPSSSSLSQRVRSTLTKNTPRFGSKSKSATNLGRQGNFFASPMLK
As for `COc1ccccc1Oc1nnnn1-c1ccc(C(N)=O)cc1`, the inhibition is 2.99%.

As to `CCn1cc(/C=C(\NC(=O)c2ccccc2F)C(=O)N2CCN(C)CC2)c2ccccc21`, the inhibition is 19%.

Consider `C[C@@H]1CN(S(=O)C(C)(C)C)[C@@H](CCO)/C1=C\CCO` (stereo partly specified), for which the inhibition is 8.46%.

With `Cc1cc(NC(=O)c2ccccc2)no1`, the inhibition is 5.35%.

Regarding `Cc1ccc2c(Cl)c(C(=O)Nc3cc(C)on3)sc2c1`, the inhibition is 4.78%.

Take `Cc1ccc(S(=O)(=O)c2c(COC(=O)c3ccccc3Cl)c(-c3ccccc3)nn2C)cc1`: the inhibition was 4.7%.

On to `Cc1nc2ccc(NC(=O)CCS(=O)(=O)c3ccc(Cl)cc3)cc2s1`, for which the inhibition was -5.04%.

On to `CC(C)CC1NC(=O)N(CC(=O)Nc2ccc3c(c2)CCC3)C1=O` (stereo unspecified), for which the inhibition is 9.25%.

As to `O=C(NCCS(=O)(=O)c1ccc(Cl)cc1)c1ccc(F)cc1`, the inhibition was 2.29%.

In the case of `Cc1c(C(=O)Nc2ccc(S(=O)(=O)Nc3ncccn3)cc2)oc2ccc(F)cc12`, the inhibition is -2.01%.

For the compound `O=S1(=O)CCN(Cc2cccnc2)CC1`, the inhibition is 0.02%.

Consider `CC1CCCCN1Cc1ccc(N(C)C)cc1` (stereo unspecified), for which the inhibition is 9.51%.

Turning to `O=C(O)C1CCN(Cc2cccnc2)CC1`, the inhibition was 2.37%.

On to `CC1CCCCN1Cc1ccc(N)cc1` (stereo unspecified), for which the inhibition is 5.78%.

In the case of `COc1ccc(CN(CCc2ccccc2)Cc2ccccc2)cc1OC`, the inhibition was 28.5%.

For the compound `O=C(O)CSc1nnc(SCc2cccc3ccccc23)s1`, the inhibition was 4.86%.

For `CCN(CC)C(=O)CSc1nc2c(sc(=S)n2CC)c(=O)n1-c1ccccc1`, the inhibition was 2.69%.

Turning to `COc1ccc(N2C(=O)NC(=O)C2=O)cc1`, the inhibition is 6.21%.

With `Cc1ccc(N2C(=O)NC3(CCCCC3)C2=O)cc1`, the inhibition was 8.08%.

With `COC(=O)[C@@]12CCCN1[C@H](c1ccc(-c3ccc(Cl)c(Cl)c3)cc1)[C@H]1C(=O)N(C)C(=O)[C@H]12`, the inhibition was -9.75%.

Regarding `CN1CCN(CCC(=O)Nc2ccc(F)c(F)c2)CC1`, the inhibition was 2.01%.

In the case of `O=C(CN1CCc2ccccc2C1)Nc1ccccc1Cl`, the inhibition was 9.11%.

For `Cc1ccc(NC(=O)C(C)N2CCCC2)cc1Cl` (stereo unspecified), the inhibition was 13.2%.

As to `CC(=O)c1ccc(N2CCN(C(C)C(=O)Nc3ccc4c(c3)OCCO4)CC2)cc1` (stereo unspecified), the inhibition was -0.86%.

`O=C(CN1CCc2ccccc2C1)Nc1ccccc1F`: the inhibition was 8.8%.

With `CC(C(=O)Nc1ccc2c(c1)OCO2)N1CCC(N2CCCCC2)CC1` (stereo unspecified), the inhibition was 26%.

In the case of `Cc1cnc(NC(=O)C(C)N2C(=O)C3CC=CCC3C2=O)s1` (stereo unspecified), the inhibition is 5.83%.

Turning to `Cc1cnc(NC(=O)[C@H](C)N2C(=O)C3CCCCC3C2=O)s1` (stereo partly specified), the inhibition was 1.01%.

`Cc1cccc(-c2nc(C#N)c(N3CCC(C)CC3)o2)c1`: the inhibition is -3.59%.

As to `COc1ccccc1/C=N/NC(=O)CC(=O)Nc1ccc(Cl)c(Cl)c1`, the inhibition was 3.66%.

Consider `Cc1ccc(S(=O)(=O)NCCC(=O)N2CCN(Cc3ccccc3)CC2)cc1`, for which the inhibition was -1.47%.

As to `Cc1ccc(C(=O)OCC(=O)NCc2cccs2)c(C)c1`, the inhibition is 6.37%.

As for `Cc1ccc(Oc2ccccc2NC(=O)CSCC(=O)Nc2cc(C)on2)cc1`, the inhibition is 3.22%.

For the compound `COc1ccc(S(=O)(=O)N2CCN(C(C)C(=O)Nc3ccc(C(C)C)cc3)CC2)cc1` (stereo unspecified), the inhibition is 5.24%.

`COc1ccc(NC(=O)NN2CCN(C)CC2)cc1`: the inhibition is 2.87%.

For `CN1CCN(CCNC(=O)Nc2ccccc2C(F)(F)F)CC1`, the inhibition was -0.21%.

For `CN1CCN(CC(=O)Nc2ccccc2C(F)(F)F)CC1`, the inhibition was 28.9%.

As for `CC1Cc2ccccc2N1C(=O)CSc1nc2ccccc2s1` (stereo unspecified), the inhibition was 11.8%.

`CC(C)=NNC(=O)CN1C(=O)NC2NC(=O)NC21` (stereo unspecified): the inhibition was 6.56%.

Regarding `CC1(C)C2CCC(CN)C1C2` (stereo unspecified), the inhibition was 5.66%.

As to `Cc1nnc2sc(SCC(=O)Nc3cccc(Cl)c3)nn2c1=O`, the inhibition was 5.95%.

With `COCC(C)n1c(C)cc(C(=O)CSc2nnnn2-c2ccc(O)cc2)c1C` (stereo unspecified), the inhibition was 6.49%.

As to `Cc1cc(/C=C2\NC(=S)N(C)C2=O)ccc1N1CCCC1`, the inhibition is 22.4%.

With `COc1cc(/C=C2\NC(=S)N(C)C2=O)ccc1OCc1ccccc1F`, the inhibition is -3.41%.

Consider `O=C(NN=Cc1ccccc1C(=O)O)c1ccc(NS(=O)(=O)c2cccs2)cc1`, for which the inhibition was 5.61%.

Consider `O=C(Cn1ccccc1=O)Nc1ccc(Cl)c(S(=O)(=O)N2CCCCC2)c1`, for which the inhibition is 1.69%.

Consider `c1ccc(-c2csc(-c3cccnc3)n2)cc1`, for which the inhibition is 9.56%.

In the case of `Fc1ccccc1-c1csc(-c2cccnc2)n1`, the inhibition is -4.78%.

As for `NC(=O)c1cc(-c2csc(-c3cccnc3)n2)ccc1O`, the inhibition is 18.7%.

On to `Fc1ccc(-c2csc(-c3cccnc3)n2)cc1F`, for which the inhibition is 7.05%.

As to `COc1ccc(NC(=O)Nc2cccc3c2O[C@H](CN(C)S(=O)(=O)c2c(C)noc2C)[C@@H](C)CN([C@H](C)CO)C3=O)cc1`, the inhibition was 6.8%.

On to `Fc1ccc(-n2cnnn2)c(F)c1`, for which the inhibition was 3.22%.

For the compound `CCCOc1ccc(C(=O)Nc2ccc(N3CCN(C(=O)c4ccco4)CC3)cc2)cc1`, the inhibition was 3.27%.

Consider `CCC(C)[C@H](NC(=O)[C@@H]1Cc2ccccc2CN1)C(=O)Nc1ccc2c(c1)OCO2` (stereo partly specified), for which the inhibition is -13.9%.

For the compound `COc1cccc(NC(=O)CN(C)C(C)C(=O)Nc2ccc(S(=O)(=O)N3CCCC3)cc2)c1` (stereo unspecified), the inhibition was -2.38%.

In the case of `COc1cccc(/C=C/C(=O)OCC(=O)Nc2cc(S(=O)(=O)N3CCOCC3)ccc2C)c1`, the inhibition was 2.2%.

Regarding `COc1cc(/C=C/C(=O)OCC(=O)Nc2ccc(C)c(S(=O)(=O)N3CCCCC3)c2)ccc1O`, the inhibition was 13.2%.

With `CCN(CC(=O)Nc1cccc(S(=O)(=O)N2CCCC2)c1)CC(=O)Nc1ccccc1OC`, the inhibition was 2.96%.

For the compound `CCN(CC)c1ccc(S(=O)(=O)N2CCOCC2)cc1NC(=O)COC(=O)/C=C/c1ccccc1`, the inhibition was -3.02%.

For `COc1cc(/C=C/C(=O)OCC(=O)Nc2cc(S(=O)(=O)N3CCCC3)ccc2Cl)cc(OC)c1OC`, the inhibition was -3.8%.

As to `CCN(CC)c1ccc(S(=O)(=O)N2CCOCC2)cc1NC(=O)COC(=O)/C=C/c1ccc(C)o1`, the inhibition is 2.13%.

As to `COc1cccc(/C=C/C(=O)OCC(=O)Nc2ccc(S(=O)(=O)N3CCCC3)cc2)c1`, the inhibition is 1.91%.

On to `C=CCn1c(C(C)C)nc2ccccc21`, for which the inhibition is 4.59%.

Regarding `O=C1CN(C(=O)COC(=O)CCc2ccccc2O)c2ccccc2N1`, the inhibition was 1.54%.

Regarding `N#CC1(N2CCN(C(=O)c3ccccc3)CC2)CCCCC1`, the inhibition was 8.68%.

For the compound `Clc1ccc(N2CCN(c3ncnc4c3oc3ccccc34)CC2)cc1`, the inhibition is -2.02%.

Turning to `CCC(=O)Nc1cccc(C(=O)OCc2cccc([N+](=O)[O-])c2)c1`, the inhibition was 5.63%.

`Cc1cc(C(=O)Nc2c(C)n(C)n(-c3ccccc3)c2=O)on1`: the inhibition is 11.2%.

For the compound `O=C(c1ccc(F)cc1F)N1CCN(S(=O)(=O)c2ccc3c(c2)OCCO3)CC1`, the inhibition is 7.11%.

As to `COc1cc2cnc(CCO[C@H]3CCCCO3)cc2cc1OC`, the inhibition is 7.49%.

As for `COc1ccc(NC(=O)Cc2ccsc2)cc1S(=O)(=O)N1CCOCC1`, the inhibition was -4.48%.

Turning to `Cc1ccc(-c2onc3ccc(C4OCCO4)cc23)cc1`, the inhibition was 12.2%.

Regarding `CSc1ccccc1NC(=O)NCCCl`, the inhibition is -4.18%.

As for `CCCN1CCN(CCCNC(=O)C(CC)n2nc(C)n3c(cc4occc43)c2=O)CC1` (stereo unspecified), the inhibition is 10.2%.

`O=C(CCl)Nc1sccc1C(=O)c1ccccc1`: the inhibition is 11.5%.

In the case of `CCOc1ccc(C2Nc3ccc4ccccc4c3-c3c2c(=O)oc2ccccc32)cc1` (stereo unspecified), the inhibition is 5.67%.

For the compound `CC(=O)CCc1c(C)nc2ccc(C(=O)O)cc2c1Cl`, the inhibition was -3.43%.

For `Cc1nc2ccc(C(=O)O)cc2nc1C`, the inhibition is 8.31%.

Consider `Cc1cc(C)nc(NC2=NCCN2C(=O)NC2CCCCC2)n1`, for which the inhibition was 1.52%.

Turning to `Nc1ncnc2c1ncn2[C@@H]1O[C@H](CNCc2ccccc2OCc2ccc(Cl)cc2Cl)[C@@H](O)[C@H]1O`, the inhibition is 6.96%.

Take `COc1ccccc1/C=N/NC(=O)c1ccc(NC(=O)c2ccccc2Br)cc1`: the inhibition is 1.59%.

Take `Cc1ccc(NC(=O)NC(=O)CSc2n[nH]c(N)n2)c(C)c1`: the inhibition was -33.7%.

`Cc1oc(-c2nc3ccccc3n2C)cc1C(=O)c1ccccc1`: the inhibition is -4.53%.

`CC(=O)N1CCN(c2ccc(NC(=O)c3ccc4c(c3)OCO4)cc2)CC1`: the inhibition was 9.85%.

Regarding `O=C(O)c1cc(NCc2ccc3c(c2)OCO3)ccc1N1CCOCC1`, the inhibition was 12.2%.

Take `O=C(O)c1ccc(NCc2ccc3c(c2)OCO3)cc1`: the inhibition is 7.49%.

As for `O=C(CN1CCN(Cc2ccc3c(c2)OCO3)CC1)Nc1ccc(N2CCOCC2)cc1`, the inhibition is -4.89%.

Turning to `O=C(NCc1ccc2c(c1)OCO2)C(=O)NCC1OCCN1S(=O)(=O)c1ccccc1` (stereo unspecified), the inhibition is 4.4%.

As to `Cc1cccc(OCC(=O)N2CCCc3ccccc32)c1`, the inhibition is -0.63%.

As for `COc1ccc(CN(C)CCCn2cnc(C(=O)Nc3ccc(C)c(C)c3)n2)cc1OC`, the inhibition was 8.28%.

Consider `CCN1CCN(Cc2cccc(Oc3ccccc3)c2)CC1`, for which the inhibition was 22.4%.

Turning to `COc1ccccc1CN1CCN(C(=O)c2ccco2)CC1`, the inhibition is -1.8%.

Consider `CN1CCN(Cc2cccc(Oc3ccccc3)c2)CC1`, for which the inhibition is 4.23%.

Turning to `O=C(c1ccco1)N1CCN(Cc2cccc3ccccc23)CC1`, the inhibition is 15.8%.

Turning to `COc1cc(CN2CCN(Cc3ccccc3C(F)(F)F)CC2)cc(OC)c1OC`, the inhibition was 5.51%.

On to `COc1cccc(CN2CCN(c3ncccn3)CC2)c1OC`, for which the inhibition is 2.75%.
